Test results published in PubChem BioAssay AID1159580 (chemical genetic matrix, 2015).
Values joined by “and” are separate entries in the source; they are usually repeats but may differ in a detail not shown here. Equal values may be shown once. About 2,000 (36%) of roughly 5,500 compounds were called active. Inconclusive results (about 18%) are left out. No stated cut-off is given here; in the data, active means normalized growth mostly below about 0.91 (no sharp cut-off); inconclusive means no clear call, values can overlap the other calls; inactive means mostly above about 0.92. The list shows a part of the results.

Assay: chemical genetic growth profiling, strain panel (AID 1159580);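 further: tested at 20 µM; growth read once vehicle control cultures reached saturation at 30 °C; 1 = growth at the plate median or of vehicle wells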
Settings: S. cerevisiae deletion strains, growth OD

Measured: normalized growth

CCCCOc1ccc(C(=O)CCN2CCCCC2)cc1
inactive: locus YAL030W, strain snc1, stronger effect = lower value 0.977 | locus YBL061C, strain skt5, stronger effect = lower value 0.968 | locus YBR021W, strain FUR4, stronger effect = lower value 0.918 | locus YBR023C, strain chs3, stronger effect = lower value 0.95 | locus YBR171W, strain sec66, stronger effect = lower value 0.981 | locus YBR229C, strain ROT2, stronger effect = lower value 1 | locus YCL011C, strain gbp2, stronger effect = lower value 0.966 | locus YCL016C, strain dcc1, stronger effect = lower value 0.927 | locus YCR088W, strain abp1, stronger effect = lower value 0.94 | locus YDL005C, strain med2, stronger effect = lower value 0.994 | locus YDL040C, strain nat1, stronger effect = lower value 0.989 | locus YDL101C, strain DUN1, stronger effect = lower value 0.907 | locus YDL185W, strain tfp1, stronger effect = lower value 0.961 | locus YDR001C, strain nth1, stronger effect = lower value 0.992 | locus YDR101C, strain arx1, stronger effect = lower value 0.951 | locus YDR159W, strain sac3, stronger effect = lower value 0.913 | locus YDR297W, strain sur2, stronger effect = lower value 0.952 | locus YER015W, strain faa2, stronger effect = lower value 0.967 | locus YER111C, strain swi4, stronger effect = lower value 0.979 | locus YGL078C, strain dbp3, stronger effect = lower value 0.928 | locus YGL167C, strain pmr1, stronger effect = lower value 0.986 | locus YGL227W, strain vid30, stronger effect = lower value 0.997 | locus YHR079C, strain IRE1, stronger effect = lower value 1.04 | locus YIL125W, strain kgd1, stronger effect = lower value 0.957 | locus YJL092W, strain hpr5, stronger effect = lower value 0.918 | locus YJL115W, strain asf1, stronger effect = lower value 0.926 | locus YJL129C, strain trk1, stronger effect = lower value 0.899 | locus YJL154C, strain vps35, stronger effect = lower value 0.968 | locus YJL166W, strain qcr8, stronger effect = lower value 0.925 | locus YJL187C, strain SWE1, stronger effect = lower value 0.962
0.135 (active) and 0.992 (inactive): locus YHR030C, strain SLT2, stronger effect = lower value
active: locus YAL013W, strain DEP1, stronger effect = lower value 0.807 | locus YAL021C, strain ccr4, stronger effect = lower value 0.871 | locus YAL026C, strain drs2, stronger effect = lower value 0.107 | locus YBR009C, strain hhf1, stronger effect = lower value 0.879 | locus YBR231C, strain swc5, stronger effect = lower value 0.866 | locus YBR279W, strain paf1, stronger effect = lower value 0.931 | locus YCL029C, strain bik1, stronger effect = lower value 0.857 | locus YCL061C, strain MRC1, stronger effect = lower value 0.875 | locus YCL069W, strain vba3, stronger effect = lower value 0.139 | locus YDL035C, strain GPR1, stronger effect = lower value 0.772 | locus YDL074C, strain BRE1, stronger effect = lower value 0.5 | locus YDL134C, strain PPH21, stronger effect = lower value 0.137 | locus YDL192W, strain arf1, stronger effect = lower value 0.54 | locus YDR069C, strain doa4, stronger effect = lower value 0.898 | locus YDR137W, strain rgp1, stronger effect = lower value 0.769 | locus YDR162C, strain NBP2, stronger effect = lower value 0.44 | locus YDR195W, strain ref2 1.29 [resistant] | locus YDR318W, strain mcm21, stronger effect = lower value 0.0958 | locus YDR334W, strain swr1, stronger effect = lower value 0.851 | locus YDR335W, strain msn5, stronger effect = lower value 0.277 | locus YDR388W, stronger effect = lower value 0.53 | locus YDR392W, strain spt3, stronger effect = lower value 0.108 | locus YDR502C, strain sam2, stronger effect = lower value 0.657 | locus YEL003W, strain gim4, stronger effect = lower value 0.888 | locus YEL037C, strain rad23, stronger effect = lower value 0.853 | locus YEL061C, strain CIN8 (second series), stronger effect = lower value 0.446 | locus YEL061C, strain CIN8, stronger effect = lower value 0.675 | locus YER016W, strain bim1, stronger effect = lower value 0.9 | locus YER110C, stronger effect = lower value 0.275 | locus YER155C, strain BEM2 (second series), stronger effect = lower value 0.146 | locus YER155C, strain BEM2, stronger effect = lower value 0.258 | locus YER167W, strain BCK2, stronger effect = lower value 0.277 | locus YFR010W, strain ubp6, stronger effect = lower value 0.815 | locus YGL086W, strain mad1, stronger effect = lower value 0.157 | locus YGL173C, strain kem1, stronger effect = lower value 0.845 | locus YGL240W, strain doc1, stronger effect = lower value 0.85 | locus YGL248W, strain PDE1, stronger effect = lower value 0.0961 | locus YGL253W, strain hxk2, stronger effect = lower value 0.252 | locus YGR078C, strain PAC10, stronger effect = lower value 0.187 | locus YGR135W, strain pre9, stronger effect = lower value 0.42 | locus YGR229C, strain SMI1, stronger effect = lower value 0.428 | locus YGR252W, strain gcn5, stronger effect = lower value 0.402 | locus YHR013C, strain ard1, stronger effect = lower value 0.707 | locus YHR027C, strain rpn1, stronger effect = lower value 0.901 | locus YHR079C, strain IRE1 (second series), stronger effect = lower value 0.854 | locus YHR094C, strain hxt1, stronger effect = lower value 0.0833 | locus YHR129C, strain ARP1, stronger effect = lower value 0.413 | locus YHR142W, strain chs7, stronger effect = lower value 0.155 | locus YHR200W, strain rpn10, stronger effect = lower value 0.838 | locus YIL066C, strain RNR3, stronger effect = lower value 0.134 | locus YIL073C, strain SPO22, stronger effect = lower value 0.281 | locus YIR030C, strain dcg1, stronger effect = lower value 0.486 | locus YJL095W, strain BCK1 (second series), stronger effect = lower value 0.734 | locus YJL134W, strain LCB3, stronger effect = lower value 0.533 | locus YJL164C, strain tpk1, stronger effect = lower value 0.883 | locus YJL168C, strain set2, stronger effect = lower value 0.468 | locus YJL187C, strain SWE1 (second series), stronger effect = lower value 0.84 | locus YJR043C, strain POL32, stronger effect = lower value 0.636
0.415 (active) and 0.996 (inactive): locus YJL095W, strain BCK1, stronger effect = lower value
